# High-throughput results from PubChem.
# KDM5B inh: inhibitors of human KDM5B histone demethylase; Q9UGL1; KDM5B demethylase, FDH-coupled NADH fluorescence (FDH is formaldehyde dehydrogenase); Potency, µM (titrated, usually from 57.7 µM), actives largely listed as inhibitors; hit rate 2.6% among 220,000; AID 1347165; active means well fitted inhibition curve with a large enough effect; inconclusive means small, poorly fitted or top-dose-only effect; inactive means no such curve, though single readings can be large or run the other way; further: potency means the concentration at half of the fitted maximal effect; 0% is about no effect; nearly all actives have a fitted effect of over 70% in size
#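 Inhibition is measured as reduced NADH fluorescence generation from FDH coupling to formaldehyde release. Truncated KDM5BΔAP at 200 nM final acts on H3K4me3 peptide (12.5 µM in substrate mix) in pH 7.5 HEPES buffer with Tween-20, 30 min, room temperature.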
# IP6K1 inhibitor: inhibitors of human IP6K1; IP6K1 kinase, ADP-Glo luminescence, 2 h; stronger effect = lower value; activity change, % (series mostly up to about 58 µM); Q92551; hit rate 0.81% among 140,000; AID 1645851; in the data active means activity change below about -25%; further: on the % scale 0 is the no-effect control and ±100 the full control effect
#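 ADP-Glo luminescence measures ADP made by human IP6K1 during a 2 h RT reaction with ATP/IP6 (mix at 1.3 mM/130 uM); top library doses 57.5 and 19.1 uM final.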
# An asterisk follows results filed as active; i = inactive; ? = inconclusive; · = no result given. Sampled rows, rich in hits. Any-hit rate of the full collection: about 2.8%.
SMILES,KDM5B inh,IP6K1 inhibitor
OCC1CN(c2ncccn2)CC12CCN(Cc1cc(F)ccc1F)CC2 (stereo not drawn),?,22
CN(C)C(=O)C(Sc1nnc(-c2cc(Cl)ccc2Cl)n1N)c1ccccc1 (stereo not drawn),i,·
COCCNC(=O)c1ccc2c(c1)N(C)C(CC(=O)N(C)CC(C)C)CO2 (stereo not drawn),32µM*,11
Cc1c(-c2ccccc2F)[nH]c2ccc(CNC(=O)C3CCCN(C(N)=O)C3)cc12 (stereo not drawn),28µM*,26
CN(C)C(=O)c1ccc2c(c1)n(Cc1cccc(F)c1)c(=O)c1ccnn12,32µM*,-9
O=C1Nc2ccc(-c3ccccc3F)cc2C(=O)N2CCN(C(=O)c3ccccc3)C[C@H]12,40µM*,0
O=S(=O)(c1ccccc1F)N1CC(c2nc(-c3ccncc3)no2)C1,·,36
COc1ccc(-c2noc(-c3nc(Cc4ccccc4)no3)n2)cc1,32µM*,3
COc1ccc(C2CC(=O)C=C(Nc3ccccc3F)C2)cc1 (stereo not drawn),i,·
Cc1cccc(OCC2(CNC(=O)c3cc(C)nn3C)C[C@@H](O)[C@@H](O)C2)n1 (stereo partly drawn),32µM*,11
OCc1ccc(-c2ccc3nnc(-c4ccccn4)n3n2)cc1,32µM*,-12
COc1ccc(NC(=O)c2ccc(-c3ncc4cnc(C5=CCOCC5)cn34)cc2)cn1,28µM*,-18
COc1cccc(CNC(=O)C2CCN(Cc3ccccc3-c3cccnc3)CC2)c1,·,8
O=C(NC1CCCC1)NC1CCN(c2nc3ncccc3o2)CC1,35µM*,-4
Cc1nc2cnccn2c1C(=O)NCc1ccc(F)cc1,·,18
Cn1c(C(=O)NCC2CC2)nc2nc(-c3ccccc3)c(Cl)cc21,40µM*,3
CNC(=O)c1ccc2cncn2c1,32µM*,2
Cc1ccc2c(c1)N(C(=O)N1CCC(C(=O)NCCc3ccccc3)CC1)CC(C)O2 (stereo not drawn),i,7
CCN(CC)S(=O)(=O)c1ccc(S(=O)(=O)Nc2ccc(C(C)C)cc2)cc1,i,·
Fc1ccccc1CNc1cc(Cl)nc2ccnn12,i,9
COc1ccc(F)cc1-c1ccc(CN2CCC(NC(=O)Nc3ccc(C)c(F)c3)C2)cc1 (stereo not drawn),·,14
CCCOc1c(Br)cc(C(=O)OCC(=O)c2cc(C)c(C)cc2C)cc1OC,i,·
c1coc(-c2nc3ccccn3c2Nc2ccc3c(c2)OCCO3)c1,?,-10
CCc1noc(-c2cccn3c(CNC(=O)Cc4cccc(F)c4)nnc23)n1,25µM*,8
Cc1ncccc1-c1nc2cc(C(=O)NCCCc3ccccc3)ccc2o1,·,7
SMILES,KDM5B inh,IP6K1 inhibitor
N#Cc1ccc(CN2CCN(C(=O)c3ccc(Cn4nnc5ccccc54)cc3)CC2)cc1,i,·
O=C(NCC(=O)N1CCC(c2ccccc2)CC1)c1cccc(-c2ccsc2)c1,·,-2
CC1C(c2ccc(Cl)cc2)=[N+]([O-])C(C)(c2cccc([N+](=O)[O-])c2)N1O (stereo not drawn),i,·
O=C(Nc1ccc(F)cc1)c1cn2cc(-c3cccc(C(F)(F)F)c3)sc2n1,·,1
O=C(c1cccc2[nH]ccc12)N1CCC2(CC1)N=C(c1ccc(Cl)cc1)NO2,?,-2
Cc1ccc(Nc2ccnc(N3CCCC(C(=O)NCc4cccs4)C3)n2)cc1 (stereo not drawn),·,-7
CN1CCC2(C1)CN(Cc1ccccc1)c1ccc(C(=O)NCC3CC3)cc12 (stereo not drawn),35µM*,1
Cc1ccccc1-c1[nH]nc2ncc(-c3ccnn3C)nc12,35µM*,4
Cc1nn(-c2ccccc2)nc1C(=O)N[C@H](C)c1onc(-c2ccc(F)cc2)c1C(=O)O,32µM*,9
COc1ccc(CN2C(=O)CO[C@H]3CN(C(=O)NCc4ccccc4)C[C@H]32)cc1,i,2
Cc1ccc(-n2ncc(C(=O)NCc3cccs3)c2C2CCN(C(=O)OC(C)(C)C)CC2)cc1C,i,22
Cn1ccc(C(=O)N[C@@H]2COCC[C@@H]2OCc2cscn2)cc1=O,28µM*,-2
COc1cc(-c2nc3cnccn3c2Nc2ccc(C(C)C)cc2)ccc1O,?,-10
COCC(=O)N1CCN(c2nc3ncccc3o2)CC1,32µM*,-4
C[C@@H](NC(=O)N1CCOC[C@H]1c1ncc(-c2ccc(Cl)cc2)[nH]1)c1ccccc1,i,-5
COCc1ccc2c(c1)c(OC(C)(C)C(=O)NCC[S+](C)(=O)[O-])nn2Cc1ccccc1,28µM*,5
O=C(NC1CCN(c2cc(-c3cccs3)[nH]n2)C1)c1ccccc1Br (stereo not drawn),25µM*,-3
Cc1ccc(SCc2ccc(C(=O)Nc3c(C)cc(C)cc3C)cc2)cc1,i,·
Cc1cccc(NC(=O)c2cc3c(N4CCSCC4)nc(C)cn3n2)c1,32µM*,1
c1ccc(-c2cnc(Nc3ccc(OCCN4CCCC4)cc3)s2)cc1,·,-5
COc1ccc(-c2cc(-c3cccnc3)c3cncn3c2)cn1,?,-15
COc1cc(F)ccc1CNCc1cccnc1N1CCOCC1,?,-8
CCCC(NC(=O)c1ccnc(Cl)c1)c1ccccc1 (stereo not drawn),i,·
COc1ccc(N2CCN(CC(O)COc3ccc(C)c(C)c3)CC2)cc1 (stereo not drawn),i,22
Cc1cn2nc(C(=O)NCCc3ccccc3)cc2c(N2CCCC2)n1,i,-15
SMILES,KDM5B inh,IP6K1 inhibitor
CN(C)c1nccnc1OC1CCN(C(=O)c2ccccn2)C1 (stereo not drawn),?,23
N#Cc1ccc(C(=O)NCc2nnc3ccc(-c4ccc(F)cc4)nn23)cc1,28µM*,45
O=c1cc(Cn2nnc(-c3cccc(F)c3)n2)nc2sccn12,i,·
CCN(C(=O)C(C)S(=O)(=O)Cc1ccc(Cl)cc1Cl)c1ccccc1 (stereo not drawn),i,·
COCc1nc(C2CCCN(C(=O)Cc3cccc(F)c3)C2)no1 (stereo not drawn),i,19
CCOc1nccnc1NC1CCN(C(=O)c2cccn2C)CC1,28µM*,0
O=C(Cc1ccccc1F)N1CCN(c2nnc3ccc(Cl)cn23)CC1,?,40
CC(C)c1noc(-c2ccn3c(CNC(=O)c4ccoc4)nnc3c2)n1,28µM*,-10
O=C(C1CCCN([S+](=O)([O-])c2cccc(C(F)(F)F)c2)C1)N1CCC(c2nc3ccncc3[nH]2)CC1 (stereo not drawn),·,3
CN(C)c1cccc(NC(=O)Cc2c[nH]c3ncc(-c4cnn(C)c4)cc23)c1,?,-14
CN1[C@@H](CCC(=O)NCc2ccc(F)cc2)CNC(=O)[C@@H]2[C@H]1CCN2Cc1ccc(C(F)(F)F)cc1,?,8
CC(C)c1noc(-c2cccn3c(CNC(=O)Cc4cccc(F)c4)nnc23)n1,?,6
CCOc1ccc(C2Cn3nnc(-c4nc(-c5ccccc5)no4)c3CO2)cc1 (stereo not drawn),28µM*,2
CN1[C@@H](CCC(=O)N2CCC(O)CC2)CNC(=O)[C@@H]2[C@H]1CCN2Cc1ccc(O)cc1,i,11
CCOc1ccc(CCNC(=O)c2cn(C)c3ccc(S(=O)(=O)N4CCOCC4)cc3c2=O)cc1OCC,i,-5
O=C(O)CCn1ncc2cc(OC3CCN(C(=O)COc4ccccc4)CC3)ccc21,i,2
COc1ccc(C(=O)NCC2Cn3cccc3CN2Cc2cccnc2)cc1 (stereo not drawn),13µM*,-15
Cc1nnc(-c2cc(-c3cccc(CO)c3)ccn2)n1Cc1ccccc1,i,-6
